Only some compounds are listed: those with a hit (about 2.2% of all), similar ones and a draw of the others.
IEC-6 cytotox: cytotoxicity in IEC-6 intestinal epithelial cells, primary screen, cytotoxicity control for KLF5 inhibitor project, cell-based, luminescence; IEC-6 cytotoxicity, luminescence viability; hit rate 0.78% among 290,000; AID 1825, 2009; inhibition, % at 5 µM; in the data active = inhibition above about 22%;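 note: 0% = plate median of test compound wells and 100% = cytotoxic reference compound wells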
aSyn 5UTR inh: MLPCN primary screen, SNCA 5' untranslated region; alpha-synuclein 5'UTR reporter, inhibitor activity; inhibition, % (tested at 7.5 µM); hit rate 0.82% among 300,000; in the data active = inhibition above about 60%;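 note: H4 neuroglioblastoma cells stably carrying SNCA 5'UTR luciferase fusion; 0% = DMSO wells and 100% = positive control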
Ba/F3 V617F tox: reduced viability of JAK2V617F-dependent Ba/F3 cells, primary screen, JAK2V617F inhibitor project, cell-based, Ba/F3 EpoR-JAK2V617F, luminescence. inhibition, % at 5.6 µM. ATP luminescence. hit rate 1.1% among 220,000;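 active = inhibition above the campaign mean plus 3 SD over all tested compounds, cut at about 24% in these data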;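 note: cytokine-independent growth of Ba/F3 cells driven by EpoR plus mutant JAK2; 0% = DMSO-treated cells and 100% = JAK inhibitor I control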
BaF3 tox: parental Ba/F3 cell viability inhibition, counter-screen for JAK2V617F inhibitor project, murine pro-B, CellTiter-Glo luminescence | hit rate 1.1% among 220,000 | CellTiter-Glo ATP luminescence | inhibition, % at 5.6 µM;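 active = inhibition above a per-campaign cutoff, the mean inhibition of all tested compounds plus 3 SD, cut at about 27% in these data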;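 note: 0% = DMSO wells and 100% = JAK Inhibitor I control wells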
KLF5 inh: KLF5 expression inhibitors, primary screen, DLD-1 cells, luminescence; inhibition, % at 5 µM; DLD-1 KLF5 promoter-luciferase reporter; hit rate 0.23% among 290,000;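 active = inhibition above a per-plate limit of that plate's mean compound inhibition plus 3 SD, cut at about 60% in these data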;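 note: 0% = DMSO wells and 100% = LY294002 at 200 µM; higher means less KLF5 promoter-driven luciferase light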
APP 5UTR inh: inhibitors of APP translation via 5'UTR reporter, primary screen, APP 5'UTR luciferase, SH-SY5Y cells. hit rate 0.82% among 190,000. SH-SY5Y APP 5'UTR-luciferase reporter, luminescence. AID 1285, 2008. inhibition, % at 2 µM;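 active = inhibition above a set limit, derived from the sample mean plus 3 SD, cut at about 45% in these data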
Starred values were filed as active, the others as inactive; · = not tested or not shown.

SMILES	IEC-6 cytotox	aSyn 5UTR inh	Ba/F3 V617F tox	BaF3 tox	KLF5 inh	APP 5UTR inh
Cn1c(=O)c(=O)n(C)c2cc(S(=O)(=O)N3CCc4ccccc43)ccc21	2.3	12.0	-2.4	30.6*	25.1	-11.2
O=C(CN(C(=O)c1csnn1)c1ccccc1C(F)(F)F)NCc1ccccc1	-6.4	1.7	·	·	-1.8	·
O=C(NCC(c1ccco1)N1CCc2ccccc2C1)C(=O)Nc1cc(F)ccc1F (stereo not given)	·	7.4	·	·	·	·
COc1ccc(-c2nn(-c3ccccc3)cc2C(=O)NC(=S)NNC(=O)c2ccncc2)cc1	24.7*	72.5*	5.1	3.6	19.9	49.9*
COc1ccc(NC(=S)Nc2ccc(Oc3ccccc3)cc2)cc1	-4.8	36.4	-1.6	7.8	-44.4	-21.3
C[N+]1(CC(=O)OCCCC2CCCCC2)CCCC1	2.2	-16.7	-0.3	2.6	-28.5	7.1
Cc1c(/N=C(\[O-])Nc2ccc(Br)cc2)sn[n+]1C	0.8	89.3*	3.5	0.8	-120.5	·
Cc1ccc(OC(=O)c2sc3ncn(C)c(=O)c3c2C)cc1	-0.4	-120.2	-0.5	-4.1	-8.6	-129.4
CN(C)c1ccc(/C=C/c2ccc3ccccc3n2)cc1	21.1	89.1*	15.2	22.1	104.5*	·
O=C(CCC1CCCC1)Nc1cc(C(F)(F)F)ccc1N1CCOCC1	·	9.4	·	·	·	·
C(=C\c1ccc2ccccc2n1)/c1ccccc1	5.0	66.9*	0.3	1.6	-108.0	-175.5
O=C1C=C(c2ccccc2)C[C@H](c2cccs2)[C@H]1n1nnc([N+](=O)[O-])n1	-4.7	88.3*	1.1	5.6	-38.1	14.6
Cc1ccc(O)c(NC(=O)CCC2CCCCC2)c1	-1.7	-152.0	72.8*	58.2*	-104.7	-63.8
C(=N\Nc1ccc2ccccc2n1)/c1ccc2c(c1)OCCO2	4.5	108.4*	-1.1	-1.2	58.1	-48.0
Fc1ccc(-c2ncc3ccccn23)cc1	-1.5	-100.7	-2.8	3.4	-48.1	-2.2
COC(=O)c1cc(NS(=O)(=O)c2ccc(N3CCOCC3)c(N)c2)cc(C(=O)OC)c1	8.4	12.5	-3.9	0.8	4.3	-9.1
CCS(=O)(=O)N1Cc2ccccc2CC1C(=O)Nc1cccc(C)c1 (stereo not given)	0.5	-102.4	2.7	37.6*	-41.4	-8.1
CC(C)(C)c1ccc(CSc2nnc(-c3ccccn3)n2Cc2ccco2)cc1	-2.5	9.5	-0.9	5.5	-30.4	-10.1
CC(NC=O)c1nc2ccccc2n1CCc1ccccc1 (stereo not given)	10.7	2.1	·	·	-19.4	·
COc1ccc(C(=O)Nc2ccc(N3CCN(C(=O)c4ccccc4)CC3)cc2)cc1[N+](=O)[O-]	1.0	3.3	8.4	14.6	-44.2	-2.9
Cc1cc(NC(=O)c2cccc(S(=O)(=O)N3c4ccccc4CC3C)c2)no1 (stereo not given)	1.3	32.6	1.3	0.6	-40.1	·
O=Cc1cc2ccccc2nc1SCc1ccc(Cl)c(Cl)c1	1.3	109.1*	-3.5	-1.4	-18.1	8.2
COc1cc(NC(=O)c2n[nH]c(=O)c3ccccc23)cc(OC)c1	2.8	1.7	-0.7	-10.7	-5.0	·
CCc1c(C)nc(SCC(=O)NNC(=O)c2ccco2)[nH]c1=O	1.5	-5.5	·	·	-3.6	·
Cc1ccccc1NC(=O)COc1coc(CN2CCN(c3ccccc3)CC2)cc1=O	·	1.3	·	·	·	·
SMILES	IEC-6 cytotox	aSyn 5UTR inh	Ba/F3 V617F tox	BaF3 tox	KLF5 inh	APP 5UTR inh
Oc1ccc(N=Nc2ccc3c(c2)OCCO3)c2cccnc12	-6.6	103.6*	-0.5	2.2	-6.1	34.9
FC(F)(F)c1cccc(-n2cc(-c3ccccc3)[nH]c2=S)c1	0.6	-25.5	·	·	-2.0	·
Cc1ccccc1OCCn1cnc2c(N)ncnc21	7.7	-40.0	56.7*	32.7*	-23.7	-2.2
CC(=O)N1CCC(=NNC(=O)c2cccs2)CC1	8.9	-114.8	14.8	53.0*	-133.9	-116.7
O=C(/C=C1\NC2(CCCC2)Cc2ccccc21)C(=O)N/N=C/c1ccccc1O	-5.1	74.3*	-3.4	7.4	-28.3	66.6*
O=C(Nc1nc(-c2ccccc2)cs1)C1COc2ccccc2O1 (stereo not given)	2.0	-31.3	1.2	2.7	4.0	3.1
COc1cc(/C=C/c2nc3ccccc3s2)cc(OC)c1O	1.5	-69.1	-2.5	-3.7	-37.0	-129.1
Cc1cc(C(=O)COc2cccnc2[N+](=O)[O-])c(C)n1Cc1ccco1	-8.8	14.2	1.9	8.4	-26.9	5.0
O=C1CC(c2ccccc2)Cc2nc3ncnn3cc21 (stereo not given)	5.1	-3.3	77.2*	80.2*	52.6	4.3
Cc1cc(N(C(=O)c2ccco2)C(C(=O)NC2CCCCC2)c2ccccc2)ccc1-n1cnnn1 (stereo not given)	-5.5	-6.1	-3.1	51.3*	1.4	-9.2
CC1CSc2n(-c3cccc(C(F)(F)F)c3)cc(-c3ccccc3)[n+]21 (stereo not given)	6.7	-21.8	56.3*	83.9*	-11.7	-22.6
CC1(C)c2[nH]c3ccccc3c2C[C@@H]2C(=O)N(c3ccc(F)cc3F)C(=O)N21	·	-3.5	·	·	·	·
Cc1cc2sc3ccc(C#CC4(O)CCCCC4)cc3c(=O)c2cc1C	·	102.2*	·	·	·	·
O=C(NCCCN1CCCC1)c1ccc2c(c1)N(Cc1ccccc1F)C(=O)c1ccccc1S2(=O)=O	-0.2	-18.5	·	·	-36.4	·
CCN1C(=O)c2cccc3c(Cl)ccc(c23)C1=O	2.9	-8.9	2.9	7.4	-2.8	-11.0
O=C(NNC(=S)NC(=O)c1sc2ccccc2c1Cl)c1ccc(Cl)cc1	-3.3	-67.0	-4.4	2.9	-20.2	3.3
COc1ccc2ccccc2c1C(O)c1nccn1C (stereo not given)	6.5	-13.4	59.4*	38.0*	8.2	-5.4
Cc1cccc(Cc2cnc(NC(=O)C3=NCCN3)s2)c1	-0.7	-2.7	-0.1	8.0	-2.2	18.6
CCOC(=O)C1(Cc2cccc(OC)c2)CCCN(C(=O)CNC(C)=O)C1 (stereo not given)	2.0	-114.9	·	·	-88.8	·
O=C(Nc1nc2ccccc2[nH]1)C1CCCO1 (stereo not given)	-1.3	-79.1	1.5	8.1	-18.7	-30.1
CC(C)CNC(=O)c1cccc(NC(=O)C(C)C)c1	-2.4	9.8	1.0	9.4	-6.7	-12.3
CC(/C=N/NC(=O)c1cc(-c2ccccc2)nc2ccccc12)=C\c1ccco1	4.5	-6.5	-5.4	3.6	-6.2	84.7*
O=[N+]([O-])c1ccc(-c2ccc(/C=N/Nc3nc(N4CCCC4)nc(N4CCCC4)n3)o2)cc1	-8.6	-13.2	-2.0	-0.6	-11.2	-4.4
CC(=O)NNC(=S)Nc1cc(S(=O)(=O)N(C)C)ccc1C	-0.5	5.6	3.4	4.2	-9.0	-27.7

From PubChem
